# Screening data from PubChem.
# Compounds with a hit are over-represented: about 21% of the library has one in this group of screens.
# Pf growth 96h: inhibits malaria parasite growth, 96 h; P. falciparum luciferase reporter growth, 96 h; Potency, µM (top dose mostly 28.7 µM), for the others: top-dose activity change, negative = inhibition, usual class: inhibitors; hit rate 6.9% among 320,000; AID 504834; also: potency is read from the fitted curve at half-maximal effect; % is scaled to controls: 0 for no effect and ±100 for the full control effect
#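 Plates of compound plus infected erythrocytes (2% hematocrit, 0.05% parasitemia final) incubate 96 hours, 37 C, 5% CO2. Detection reagent added; reduced luminescence from the parasites' luciferase reporter flags inhibition.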
# HCV inh: inhibitors of hepatitis C virus infection | AID 651820 | hit rate 3.4% among 340,000 | Huh7.5.1 HCVcc-Cre infection, luciferase reporter, 44 h | Potency, µM (top dose mostly 41.8 µM), inactives show at the top dose activity change, negative = inhibition, actives largely listed as inhibitors; also: potency is read from the fitted curve at half-maximal effect; % is scaled to controls: 0 for no effect and ±100 for the full control effect
#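 Reporter virus HCVcc-Cre (~0.5 moi) infects cells exposed to compound; seeding density 1,000 cells/well with 4 h settling beforehand. Luminescence, 15 sec read, taken 44 h post-infection following a 15 min RT substrate incubation.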
# HCMV antiviral: blocks human cytomegalovirus replication. HFF cells, HCMV-luciferase reporter, 72 h; hits give low values. activity change, negative = inhibition, % at 57.5 µM. hit rate 4.5% among 410,000. AID 1259415; in the data active = activity change below about -60%; inconclusive = no clear call, values can overlap the other calls; inactive = above about -39%; also: % is scaled to controls: 0 for no effect and ±100 for the full control effect
#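 Human foreskin fibroblasts infected with luciferase-reporter HCMV at MOI 1 PFU/cell, compounds at two doses. Luciferase measured 72 h post infection; normalized to buffer-only basal and Salinomycin (10uM) controls.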
# Shiga toxin inh: blocks Shiga toxin action in Vero cells. hit rate 9.2% among 290,000. inhibition, % at 38.7 µM. Vero cells, Shiga toxin protein synthesis inhibition reporter. AID 2315; in the data active = inhibition mostly above about 28%, no sharp cut-off; inactive = mostly below about 43%; also: 0% is about no effect
# Pf growth 48h: P. falciparum growth inhibition at 48 hours (one generation). P. falciparum luciferase growth in erythrocytes, 48 h. Potency, µM (doses to about 28.7 µM), without a hit: at the top dose activity change, negative = inhibition, usual class: inhibitors. hit rate 5.9% among 310,000; also: potency is read from the fitted curve at half-maximal effect; % is scaled to controls: 0 for no effect and ±100 for the full control effect
#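 First compound was added to culture medium, then infected red cells at 0.1% parasitemia and 2% hematocrit (final). After incubation at 37 C under 5% CO2, luciferase detection reagent was dispensed and light output recorded.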
# CHX counter: counter-screen for Shiga toxin inhibitors: cycloheximide protein synthesis inhibition. AID 2314. hit rate 12% among 300,000. cell reporter, cycloheximide protein synthesis inhibition counterscreen. max response, %; in the data active = max response mostly above about 13%, no sharp cut-off; inactive = mostly below about 14%; also: read at 38.3 µM for the half of the compounds with a filed dose; 0% is about no effect
# * = called active by the depositor; ? = inconclusive; . = not tested or not shown; ! = repeats disagree; [ ] = another dose, or the depositor's remark. Unless noted, calls follow the shape of the dose curve; as a rule, active = well fitted inhibition curve with a large enough effect; inconclusive = small, poorly fitted or top-dose-only effect, or another doubt; inactive = no such curve, though single readings can be large or run the other way.
SMILES,Pf growth 96h,HCV inh,HCMV antiviral,Shiga toxin inh,Pf growth 48h,CHX counter
CC(C)Cc1nccs1,5%,2%,20,.,1%,.
CC#CCN(Cc1ccco1)C(=O)C1CCC(=O)N(Cc2ccccc2F)C1 (stereo unspecified),0%,-9%,2,29,-5%,32*
O=S(=O)(Nc1ccc(-c2ccc3nncn3n2)cc1)c1cccs1,-3%,0%,-29,.,27%,.
CC(C)c1ccc(/C=C(\c2nc3ccccc3[nH]2)S(=O)(=O)c2ccccc2)cc1,2.3µM*,13µM*,-101*,23,5.9µM*,18*
COc1cc(OC)c(NC2=CC(=O)C(=O)c3ccccc32)cc1Cl,53%,5µM*,-82*,4,0.33µM*,10
Cc1cc(OCCOCCN2CCCC2)ccc1C(C)C,10µM*,?,30,-12,?,1
COCCNCC(O)CON=C1c2ccccc2-c2ccccc21 (stereo unspecified),?,-10%,-2,-5,?,7
O=C(Nc1cccc(S(=O)(=O)Nc2ccccc2Cl)c1)c1ccc(Cl)nc1,-15%,?,-86*,-3,2%,1
CCCCn1nnc(NC(=O)c2ccco2)n1,?,1%,12,13*,32%,26*
COc1ccc(-c2nc(C3CCCCC3)no2)cc1OC,-20%,.,42,163*,93%,53*
O=C(NNC(=O)C12CC3CC(CC(C3)C1)C2)c1ccccc1O,?,11%,-9,.,?,.
Fc1ccc2c(Cl)c(-c3nnc(-c4cccs4)o3)sc2c1,27%,14%,46,78*,215%,35*
Cc1ccc(CNC(=O)Nc2ccccc2)c(C)c1,94%,?,32,64*,62%,31*
CC(C)N=c1cc2n(-c3ccc(Cl)cc3)c3ccccc3nc-2cc1Nc1ccc(Cl)cc1,?,-12%,-64*,.,2.9µM*,.
COc1cccc(Oc2ccc(N/C=C/C(=O)C(C)(C)C)cc2)c1,-24%,3%,58,28*,-9%,45*
C[C@@H]1C[C@@H]([C@H](O)CC2CC(=O)NC(=O)C2)C(=O)[C@@H](C)C1,0.1µM*,1.3µM*,-76*,.,0.1µM*,.
COc1ccc(S(=O)(=O)N(C)c2ccc(C(=O)NCc3ccncc3)cc2)cc1,-51%,1%,13,-9,-4%,2
O=C(NCc1ccccn1)c1cccc(NS(=O)(=O)c2ccccc2)c1,-4%,-2%,-8,.,5%,.
Cc1nnc(SCc2nnc(-c3cccs3)o2)s1,39%,34%,2,35,37%,37*
COC(=O)c1sccc1NC(=O)Nc1ccccc1C,35%,4%,3,-19,12%,6
COc1ccc(NC(=O)c2sc3nc4n(c(=O)c3c2C)CCC4)cc1Cl,.,.,5,.,.,.
Cc1ccc(CN(C(=O)c2csnn2)C(C(=O)NC2CCCC2)c2cccnc2)cc1 (stereo unspecified),60%,4%,39,-4,-14%,-10
O=C(COn1nnc2ccc(S(=O)(=O)N3CCOCC3)cc21)NCCc1ccccc1,-3%,-3%,-16,.,?,.
COC(=O)c1ccc(/C=N\N2CCN(c3ccccc3)CC2)cc1,-6%,3%,133,118*,0%,21*
O=C(N/N=C/CCc1ccccc1)C1CCCCC1,8%,20%,1,26,-1%,8
CCCCC(=O)Nc1ccc(C(=O)OCc2cc(=O)n3nc(C4CC4)sc3n2)cc1,.,.,-8,.,.,.
CC(=O)Nc1cccc(/C(C)=N/NC(=O)c2cccs2)c1,14%,-1%,68,46*,59%,56*
CCCC(=O)Nc1ncnc2c1ncn2C1OC2COP(=O)(O)OC2C1OC(=O)CCC (stereo unspecified),-20%,.,.,.,-15%,.
